# Measured values as given in ChEMBL document CHEMBL3433997, “St. Jude Leishmania screening dataset” (2016).
# Molecular target: Solute carrier family 2, facilitated glucose transporter member 1 (Homo sapiens) (UniProt P11166)
# Assay: ST_JUDE_LEISH: Cytotoxicity at 2uM final concentration against transgenic Leishmania Mexicana promastigotes LmGLUT1 that are glucose transport deficient and complemented with the human glucose transporter GLUT1. Activity is measured by DNA content using SYBR green in vitro
# Assay type: functional
# Solute carrier family 2, facilitated glucose transporter member 1 (Homo sapiens), sequence (P11166 whole entry): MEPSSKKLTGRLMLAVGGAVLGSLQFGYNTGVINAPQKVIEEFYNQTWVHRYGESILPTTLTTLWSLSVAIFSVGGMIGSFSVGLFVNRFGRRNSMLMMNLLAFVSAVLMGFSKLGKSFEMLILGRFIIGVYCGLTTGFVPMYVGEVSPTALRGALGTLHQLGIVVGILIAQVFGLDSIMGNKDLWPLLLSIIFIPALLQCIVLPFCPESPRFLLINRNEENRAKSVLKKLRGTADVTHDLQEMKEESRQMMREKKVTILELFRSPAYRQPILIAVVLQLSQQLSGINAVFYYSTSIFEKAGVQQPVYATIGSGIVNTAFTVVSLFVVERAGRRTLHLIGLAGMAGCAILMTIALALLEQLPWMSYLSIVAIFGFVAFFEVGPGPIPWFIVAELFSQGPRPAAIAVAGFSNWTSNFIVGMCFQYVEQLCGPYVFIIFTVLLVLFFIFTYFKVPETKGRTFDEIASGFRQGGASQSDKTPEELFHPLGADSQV
row,Structure (SMILES),inhibition [%]
1,COc1ccc(NC(=O)c2ccc(NC(=O)c3ccc(Cl)cc3)cc2)cc1N1CCN(C)CC1,4.33
2,c1ccc(-n2cncn2)cc1,0.46
3,CNC(=O)c1ccc2nc(C3CC3)n(CC3CCN(S(=O)(=O)c4cccc(Cl)c4)CC3)c2c1,1.69
4,CCN(CC)CC(O)c1cc(-c2ccc(C)cc2)nc2c(C)cc(C)cc12 (stereo not given),3.3
5,CCCN(Cc1ccc(OCC)cc1)Cc1cc(=O)c2cc(Cl)ccc2[nH]1,8.02
6,CCCCCCCN1CC[C@@H](CCCc2ccnc3ccc(OC)cc23)[C@@H](CCN)C1,3.03
7,Cc1cccc(-c2ccc(CNC3CCN(CC4Cn5c(=O)ccc6ccc(F)c4c65)CC3)cn2)c1 (stereo not given),6.75
8,CC(C)c1ccc(CN2CCCCC(NC(=O)c3cc(-c4ccccc4F)cs3)C2)cc1 (stereo not given),8.71
9,O=C(NCC1CCC(CNCCc2ccccc2)CC1)Nc1ccc(Cl)c(Cl)c1 (stereo not given),-0.7
10,O=C(NCCCCCN1CCC(c2c[nH]c3ccccc23)CC1)Nc1ccc(Cl)c(Cl)c1,-1
11,COc1ccc(S(=O)(=O)NCC2CCCN(CCCCCNC(=O)/C=C/c3ccc(Cl)c(Cl)c3)C2)cc1 (stereo not given),0.97
12,O=C(Nc1ccccc1C(F)(F)F)Nc1nn(Cc2c(F)cccc2Cl)cc1Br,5.53
13,Cc1cccc2nc(-c3ccc(-c4ccc(NC(=O)Nc5ccc(Cl)cc5)cc4)s3)[nH]c12,1.01
14,Cc1ccc(NC(=O)c2ccc3ncccc3c2)cc1OC1CCN(C(C)C)C1 (stereo not given),8.85
15,COc1ccc(C2C(C(=O)Nc3ccccc3)=C(C)Nc3c(C(=O)Nc4ccccc4)cnn32)cc1 (stereo not given),2.83
16,FC(F)(F)c1cccc(Nc2nc(-c3ccccc3)nc3ncccc23)c1,3.41
17,Cc1cccc2nc(-c3ccc(-c4ccc(C(=O)NCCN5CCCC5)cc4)cc3)[nH]c12,0.86
18,c1ccc(Oc2ccc(Nc3ccnc4cc(-c5ccc(CNCCN6CCOCC6)o5)ccc34)cc2)nc1,2.93
19,CCc1c(C(=O)NC2CCC(N3CCC(c4ccccc4OC)CC3)CC2)[nH]c2ccc(Br)cc12 (stereo not given),0.33
20,COc1ccc2c(NCCc3ccccc3)cc(-c3ccccc3)nc2c1,9.93

row,Structure (SMILES),inhibition [%]
1,COc1ccc(-c2ccc(CNC3Cc4ccccc4C3)cc2)cc1S(=O)(=O)NCCN1CCCC1,1.48
2,C=CCc1c(C(=O)NCC23CC4CC(CC(C4)C2)C3)nc2ccccc2c1O,-2.74
3,N#Cc1ccc2[nH]cc(C(=O)CCCCCN(Cc3ccccc3)Cc3ccccc3)c2c1,0.31
4,COc1ccc(CN2CCCN(Cc3cccc(C(=O)Nc4ccc(C)c(F)c4)c3)CC2)cc1,0.27
5,COc1cccc(-c2cc(C(=O)Nc3ccc4[nH]c(-c5ccccc5)nc4c3)[nH]n2)c1,4.77
6,Cc1[nH]c(C)c(-c2ccc(Oc3ccc(Cl)cc3)cc2)c(=O)c1Cl,2.75
7,Cc1cc(OCCCN2CCC(NS(=O)(=O)c3cccc(Br)c3)C2)c2ccccc2n1 (stereo not given),0.6
8,NCc1ccc(CNCc2ccc(-c3ccc(-c4nc5cc(C(F)(F)F)ccc5[nH]4)s3)cc2)cc1,0.59
9,CN1CCC(NCc2cccc(-c3cnc(NCc4ccccc4)nc3)c2)CC1,0.74
10,O=C(NCCNc1ccnc2cc(Cl)ccc12)c1ccccc1F,-1.91
11,NCC1CCCN1Cc1ccc(-c2cccc(-c3nc4cc(F)ccc4[nH]3)c2)cc1 (stereo not given),3.25
12,CN1CCN(c2ccnc3ccc(NC(=O)Nc4ccc5c(c4)CCC5=O)cc23)CC1,3.7
13,O=C(Cc1ccc(-c2ccccc2)cc1)N[C@H]1CCN(Cc2ccc(OCCCN3CCCCC3)cc2)C1,18.6
14,FC(F)(F)c1ccc2[nH]c(-c3cccc(-c4ccc(CNCc5cnn(-c6ccccc6)n5)cc4)c3)nc2c1,-0.1
15,CCCC(=O)Nc1ccc(Cl)c(NC(=O)COc2cc(C)ccc2C(C)C)c1,9.77
16,COc1ccccc1C1CCN(C2CCC(NC(=O)/C=C/c3cc(C(F)(F)F)cc(C(F)(F)F)c3)CC2)CC1 (stereo not given),-3.08
17,CCOC(=O)C1=C(C)NC(Cn2ccnc2)=C(C(=O)OCC)C1c1ccc(C(C)(C)C)cc1 (stereo not given),2.7
18,O=C1CCCN1CCCNCc1ccc(-c2cccc(-c3nc4cc(F)ccc4[nH]3)c2)cc1,-2.56
19,c1ccc(-c2nnc(-c3ccccn3)nc2NC2CCCCC2)cc1,80
20,O=C(CC1SC(N2N=C(c3cccs3)CC2c2ccccc2)=NC1=O)Nc1ccccc1F (stereo not given),14.2

# Molecular target: Hexose transporter 1 (Plasmodium falciparum) (UniProt O97467)
# Assay: ST_JUDE_LEISH: Cytotoxicity at 2uM final concentration against transgenic Leishmania Mexicana promastigotes LmPfHT that are glucose transport deficient and complemented with the Plasmodium falciparum hexose transporter. Activity is measured by DNA content using SYBR green in vitro
# Assay type: functional
row,Structure (SMILES),inhibition [%]
1,COc1ccc(NC(=O)c2ccc(NC(=O)c3ccc(Cl)cc3)cc2)cc1N1CCN(C)CC1,4.66
2,c1ccc(-n2cncn2)cc1,1.47
3,CNC(=O)c1ccc2nc(C3CC3)n(CC3CCN(S(=O)(=O)c4cccc(Cl)c4)CC3)c2c1,1.44
4,CCN(CC)CC(O)c1cc(-c2ccc(C)cc2)nc2c(C)cc(C)cc12 (stereo not given),3.65
5,CCCN(Cc1ccc(OCC)cc1)Cc1cc(=O)c2cc(Cl)ccc2[nH]1,8
6,CCCCCCCN1CC[C@@H](CCCc2ccnc3ccc(OC)cc23)[C@@H](CCN)C1,2.34
7,Cc1cccc(-c2ccc(CNC3CCN(CC4Cn5c(=O)ccc6ccc(F)c4c65)CC3)cn2)c1 (stereo not given),7.42
8,CC(C)c1ccc(CN2CCCCC(NC(=O)c3cc(-c4ccccc4F)cs3)C2)cc1 (stereo not given),8.1
9,O=C(NCC1CCC(CNCCc2ccccc2)CC1)Nc1ccc(Cl)c(Cl)c1 (stereo not given),-1.96
10,O=C(NCCCCCN1CCC(c2c[nH]c3ccccc23)CC1)Nc1ccc(Cl)c(Cl)c1,-1.05
11,COc1ccc(S(=O)(=O)NCC2CCCN(CCCCCNC(=O)/C=C/c3ccc(Cl)c(Cl)c3)C2)cc1 (stereo not given),0.66
12,O=C(Nc1ccccc1C(F)(F)F)Nc1nn(Cc2c(F)cccc2Cl)cc1Br,4.7
13,Cc1cccc2nc(-c3ccc(-c4ccc(NC(=O)Nc5ccc(Cl)cc5)cc4)s3)[nH]c12,1.2
14,Cc1ccc(NC(=O)c2ccc3ncccc3c2)cc1OC1CCN(C(C)C)C1 (stereo not given),10.2
15,COc1ccc(C2C(C(=O)Nc3ccccc3)=C(C)Nc3c(C(=O)Nc4ccccc4)cnn32)cc1 (stereo not given),0.21
16,FC(F)(F)c1cccc(Nc2nc(-c3ccccc3)nc3ncccc23)c1,2.83
17,Cc1cccc2nc(-c3ccc(-c4ccc(C(=O)NCCN5CCCC5)cc4)cc3)[nH]c12,-1.27
18,c1ccc(Oc2ccc(Nc3ccnc4cc(-c5ccc(CNCCN6CCOCC6)o5)ccc34)cc2)nc1,2.52
19,CCc1c(C(=O)NC2CCC(N3CCC(c4ccccc4OC)CC3)CC2)[nH]c2ccc(Br)cc12 (stereo not given),-0.12
20,COc1ccc2c(NCCc3ccccc3)cc(-c3ccccc3)nc2c1,10.8

row,Structure (SMILES),inhibition [%]
1,COc1ccc(-c2ccc(CNC3Cc4ccccc4C3)cc2)cc1S(=O)(=O)NCCN1CCCC1,3.39
2,C=CCc1c(C(=O)NCC23CC4CC(CC(C4)C2)C3)nc2ccccc2c1O,0.27
3,N#Cc1ccc2[nH]cc(C(=O)CCCCCN(Cc3ccccc3)Cc3ccccc3)c2c1,-2.35
4,COc1ccc(CN2CCCN(Cc3cccc(C(=O)Nc4ccc(C)c(F)c4)c3)CC2)cc1,-1.26
5,COc1cccc(-c2cc(C(=O)Nc3ccc4[nH]c(-c5ccccc5)nc4c3)[nH]n2)c1,3.14
6,Cc1[nH]c(C)c(-c2ccc(Oc3ccc(Cl)cc3)cc2)c(=O)c1Cl,2.92
7,Cc1cc(OCCCN2CCC(NS(=O)(=O)c3cccc(Br)c3)C2)c2ccccc2n1 (stereo not given),1.51
8,NCc1ccc(CNCc2ccc(-c3ccc(-c4nc5cc(C(F)(F)F)ccc5[nH]4)s3)cc2)cc1,1.45
9,CN1CCC(NCc2cccc(-c3cnc(NCc4ccccc4)nc3)c2)CC1,2.79
10,O=C(NCCNc1ccnc2cc(Cl)ccc12)c1ccccc1F,1.06
11,NCC1CCCN1Cc1ccc(-c2cccc(-c3nc4cc(F)ccc4[nH]3)c2)cc1 (stereo not given),1.31
12,CN1CCN(c2ccnc3ccc(NC(=O)Nc4ccc5c(c4)CCC5=O)cc23)CC1,2.43
13,O=C(Cc1ccc(-c2ccccc2)cc1)N[C@H]1CCN(Cc2ccc(OCCCN3CCCCC3)cc2)C1,17.2
14,FC(F)(F)c1ccc2[nH]c(-c3cccc(-c4ccc(CNCc5cnn(-c6ccccc6)n5)cc4)c3)nc2c1,0.61
15,CCCC(=O)Nc1ccc(Cl)c(NC(=O)COc2cc(C)ccc2C(C)C)c1,8.41
16,COc1ccccc1C1CCN(C2CCC(NC(=O)/C=C/c3cc(C(F)(F)F)cc(C(F)(F)F)c3)CC2)CC1 (stereo not given),-0.91
17,CCOC(=O)C1=C(C)NC(Cn2ccnc2)=C(C(=O)OCC)C1c1ccc(C(C)(C)C)cc1 (stereo not given),2.73
18,O=C1CCCN1CCCNCc1ccc(-c2cccc(-c3nc4cc(F)ccc4[nH]3)c2)cc1,-0.8
19,c1ccc(-c2nnc(-c3ccccn3)nc2NC2CCCCC2)cc1,79.8
20,O=C(CC1SC(N2N=C(c3cccs3)CC2c2ccccc2)=NC1=O)Nc1ccccc1F (stereo not given),11.5
